Consider 23 molecules from PubChem BioAssay AID504700 (The Scripps Research Institute Molecular Screening Center, 2011).

About 270 (0.079%) of roughly 340,000 compounds were called active.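 Rule for the calls: active = activation above a cutoff set at the mean over all compounds plus 3 SD (cut at about 18% in these data); inactive = the rest.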 Shown is part of a subset that was picked to be rich in actives.

Sequence of cAMP-dependent protein kinase catalytic subunit beta (Homo sapiens) + cAMP-dependent protein kinase type II-beta regulatory subunit (Homo sapiens) (P31323 whole entry, looked up, other chains not shown, the tested form may be a part): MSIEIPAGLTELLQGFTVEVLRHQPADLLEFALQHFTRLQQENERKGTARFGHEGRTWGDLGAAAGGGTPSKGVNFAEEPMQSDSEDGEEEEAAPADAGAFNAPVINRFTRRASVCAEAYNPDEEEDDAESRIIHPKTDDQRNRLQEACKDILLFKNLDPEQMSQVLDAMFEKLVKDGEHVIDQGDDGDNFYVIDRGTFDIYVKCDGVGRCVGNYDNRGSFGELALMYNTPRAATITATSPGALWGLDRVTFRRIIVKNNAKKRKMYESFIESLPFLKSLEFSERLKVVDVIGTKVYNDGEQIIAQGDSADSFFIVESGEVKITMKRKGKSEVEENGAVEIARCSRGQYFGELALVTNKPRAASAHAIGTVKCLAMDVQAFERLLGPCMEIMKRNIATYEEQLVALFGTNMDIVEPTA

This assay has as its target cAMP-dependent protein kinase catalytic subunit beta (Homo sapiens) + cAMP-dependent protein kinase type II-beta regulatory subunit (Homo sapiens) (UniProt P22694+P31323). The experiment in a line: compounds dissociating PKAc from R2B subunit – biochemical, fluorescence polarization, Cy5-IP20, human, primary screen (AID 504700).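 Note: higher means more holoenzyme dissociation and a rise in polarization.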 The settings on record: PKA-R2B holoenzyme dissociation, at 11.4 µM, stronger effect = higher value, 0% DMSO only, 100% 113 µM cGMP, R2B truncated from residue 108, S112A mutant.
For the molecule `CCc1cc(-c2nnn(CCC3COCCO3)c2CC)ccc1-c1cn(Cc2ccc3ccccc3c2)nn1` (stereo not drawn), the activation is 2.92% (inactive).

As to `C[C@@H]1CN([C@@H](C)CO)C(=O)CCCn2nncc2CO[C@H]1CN(C)C(=O)Nc1ccc(C(F)(F)F)cc1`, the activation was -17.1% (inactive).

For the molecule `CC(=O)c1ccc(OCC(=O)N(C)C2CCS(=O)(=O)C2)cc1` (stereo not drawn), the activation was -5.08% (inactive).

Regarding `O=C(COC(=O)c1ccc(S(=O)(=O)N2CCCCCC2)cc1)Nc1ccccc1C(F)(F)F`, the activation is -16.8% (inactive).

On to `C[C@@H]1CN([C@H](C)CO)C(=O)c2cc(-c3ccc(F)cc3)cnc2O[C@H]1CN(C)C(=O)c1ccc(F)cc1`, for which the activation was -10.7% (inactive).

`CNC(=O)c1ccc(CN(C)C(=O)c2cc(C3CC3)nc3c2cnn3C(C)C)cc1`: the activation was -10% (inactive).

As to `CCN(CC)CCN(C(=O)c1ccc2c(c1)CCCC2)c1nc2c(OC)cccc2s1`, the activation is -1.68% (inactive).

`COCOCCn1cc(CN2CCS(=O)(=O)N(Cc3ccc(-c4ccc(OC)cc4)cc3)C(CC(C)C)C2=O)nn1` (stereo not drawn): the activation was -14.1% (inactive).

For `COc1ccc(NC(=O)CN(C)C(=O)c2cc(C)oc2C)cc1`, the activation is 7.31% (inactive).

For `O=C(NCCN1CCOCC1)c1ccc2c(c1)N(Cc1cccc(Cl)c1)C(=O)c1ccccc1S2(=O)=O`, the activation was -0.88% (inactive).

As to `C[C@H]1CN([C@@H](C)CO)C(=O)CCCn2cc(nn2)CO[C@@H]1CN(C)S(=O)(=O)c1ccc(-c2ccccc2)cc1`, the activation was -2.02% (inactive).

Regarding `COc1ccc(C(=O)CSc2nnc(NC(=O)C3CC(=O)N(c4cccc(OC)c4)C3)s2)cc1` (stereo not drawn), the activation was -12.2% (inactive).

In the case of `N#CCCN(C(=O)Nc1ccc(Cl)c(Cl)c1)C1CCCCC1`, the activation is 1.61% (inactive).

For `COc1cccc(Nc2nnc(SCC(=O)N3CC(=O)Nc4ccccc43)s2)c1`, the activation is -4.91% (inactive).

For `Cc1cc(=O)c2ccc(NC(=O)c3ccccc3)cc2[nH]1`, the activation was 0.43% (inactive).

For `COc1cccc(OCC(=O)NCCS(=O)(=O)N2CCN(c3ccccc3)CC2)c1`, the activation is 0.99% (inactive).

In the case of `CCOc1ccc(S(=O)(=O)NCCC(=O)NNC(=O)c2ccc(F)cc2)cc1`, the activation was -0.05% (inactive).

`O=C(COC(=O)c1cncc(Br)c1)Nc1ccc(S(=O)(=O)N2CCOCC2)cc1`: the activation was -6.43% (inactive).

For `CC(C)(C)c1nnc(N/N=C/c2ccc(O)cc2)n(N)c1=O`, the activation is 21.1% (active).

On to `O=C(c1ccc(CS(=O)Cc2ccccc2Cl)o1)N1CCN(c2ccccc2)CC1` (stereo not drawn), for which the activation is 2.13% (inactive).

Take `N#CC1(Nc2ccc3c4c(cccc24)CC3)CCCCC1`: the activation is -2.43% (inactive).

With `Cc1ccccc1-c1ccc2c(c1)O[C@@H](CN(C)Cc1ccc(C(=O)O)cc1)[C@@H](C)CN([C@H](C)CO)S2(=O)=O`, the activation is 1.68% (inactive).

On to `COc1ccc(Cn2c(=O)oc3ccccc32)cc1`, for which the activation is -4.8% (inactive).
